Screens as filed in PubChem BioAssay.
BH1578 lux ind – quorum light induction in luxS cqsA deficient V. cholerae; V. cholerae BH1578 lux reporter, luminescence, 6 h; activation, % at 18.7 µM; 350,000 tested, 0.16% active; AID 588436; in the data active means activation mostly above about 9.7%, no sharp cut-off
GDH-TPI counter-1 – GDH-TPI coupled enzyme inhibition counter-screen. GDH-TPI coupled enzyme counterscreen, NADH absorbance. inhibition, % at 4.8 µM. 360,000 tested, 1.2% active
CCHF vOTU inh – blocks the CCHF virus ovarian tumor domain protease. CCHFV vOTU protease, Pep-AMC fluorescence. inhibition, % at 11.5 µM. 370,000 tested, 0.55% active
FBA Mtb inh – inhibitors of M. tuberculosis fructose-bisphosphate aldolase | P9WQA3 | purified M. tuberculosis FBA, fluorescence read-out | inhibition, % at 1 µM | 360,000 tested, 2.3% active; in the data active means inhibition above about 27%
Target sequence (P9WQA3 whole entry, looked up): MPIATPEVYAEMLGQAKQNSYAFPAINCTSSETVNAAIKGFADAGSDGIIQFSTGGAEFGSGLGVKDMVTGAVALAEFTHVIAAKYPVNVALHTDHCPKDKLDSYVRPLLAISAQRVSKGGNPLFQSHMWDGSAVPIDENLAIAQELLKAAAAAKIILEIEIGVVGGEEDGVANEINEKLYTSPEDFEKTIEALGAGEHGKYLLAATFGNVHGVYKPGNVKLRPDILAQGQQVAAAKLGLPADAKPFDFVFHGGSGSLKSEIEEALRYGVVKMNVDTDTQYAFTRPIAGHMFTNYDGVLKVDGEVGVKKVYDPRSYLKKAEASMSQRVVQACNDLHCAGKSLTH
Mtb FBA inh conf – confirmation of M. tuberculosis fructose-bisphosphate aldolase inhibitors. shares compounds with FBA Mtb inh. purified M. tuberculosis FBA, fluorescence read-out. inhibition, % at 1 µM. 5,600 tested, 78% active; in the data active means inhibition above about 27%
GDH-TPI counter-2 – inhibits GDH-TPI coupling enzymes, flagging Mtb FBA hits | 5,600 tested, 81% active | shares compounds with FBA Mtb inh | GDH-TPI coupled enzyme counterscreen, fluorescence | inhibition, % at 1 µM; in the data active means inhibition above about 10%
GDH-TPI dose – inhibits GDH-TPI coupling enzymes in dose response; GDH-TPI coupled enzyme assay, fluorescence, artifact counterscreen; shares compounds with FBA Mtb inh; 170 tested, 79% active; IC50, µM; call rule not given here
Of the large screens only hits and unclear results are named; the others gave an inactive call (follow-up assays come after a bar, where shown). Sampled rows, rich in hits. Any-hit rate of the full collection: about 3.9%. Unless noted, no stated cut-off is given here; in the data, active means inhibition above about 30%; inactive means the rest.

N#Cc1cnn2c(-c3ccccc3)ccnc12	FBA Mtb inh 66.0 (no result: BH1578 lux ind) | Mtb FBA inh conf active | GDH-TPI counter-2 active
COc1cc(OC)c(C2=NOC(C(=O)NCc3cccs3)C2)cc1Cl (stereo not given)	none
CCCc1cc(=O)oc2c(CN3CCN(C)CC3)c(O)ccc12	none (no result: FBA Mtb inh)
CCCCC[C@@H]1C=C(C(=O)O)[C@H](c2ccc(F)cc2)N1S(=O)(=O)c1ccc(C)cc1	none
CN(C)c1ccc(-c2ccnc3c2CC(C)(C(=O)NCc2cccs2)O3)cc1 (stereo not given)	FBA Mtb inh 40 | Mtb FBA inh conf 32 | GDH-TPI counter-2 inactive | GDH-TPI dose 1
Cc1cc(N2CCCC2)ccc1NC(=O)CN1C(=O)NC(C)(c2ccccc2)C1=O (stereo not given)	none
Cc1cc(C)nc(SCC(=O)N(C)CC(=O)Nc2ccccc2Br)n1	none
CN1c2ccccc2C(=O)NC1c1ccc(Cl)cc1 (stereo not given)	none
CCc1ccccc1Oc1nc2cc(-c3cccc(OC)c3)sc2c(=O)n1C	none
COc1ccc(-c2nc(C#N)c(NCCc3ccccc3)o2)cc1OC	FBA Mtb inh 101.5 | Mtb FBA inh conf active | GDH-TPI counter-2 active
Cc1nc2ccc(-c3nc4ccccc4o3)cc2[nH]1	FBA Mtb inh 49.9 | Mtb FBA inh conf 63.4 | GDH-TPI counter-2 56.0
COc1cc2c(cc1NC(=S)Nc1cccc(C)c1)oc1ccccc12	GDH-TPI counter-1 31, FBA Mtb inh 87 | Mtb FBA inh conf inactive | GDH-TPI counter-2 inactive | GDH-TPI dose inactive
CS(=O)(=O)c1cccc(C(=O)Nc2ccccc2Cc2ccccc2)c1	FBA Mtb inh 57.8 | Mtb FBA inh conf 48.5 | GDH-TPI counter-2 inactive
CC(C)N=C(NC#N)SCc1ccccc1	none
COc1ccc(OC)c(/C=N/NC(=O)CCc2c(C)n[nH]c2C)c1	FBA Mtb inh 78 | Mtb FBA inh conf 95 | GDH-TPI counter-2 89
COCCn1nc2cc(C(=O)NCc3cc(C(F)(F)F)cc(C(F)(F)F)c3)ccc2c1OC	FBA Mtb inh 47 | Mtb FBA inh conf 57 | GDH-TPI counter-2 42
COc1ccc(C(=O)c2sc3nc(-c4ccc(OC)cc4)ccc3c2N)cc1	FBA Mtb inh 34 | Mtb FBA inh conf 28 | GDH-TPI counter-2 31
CCCCc1cc(=O)oc2cc(C)cc(OCC(=O)N3CCC(C(N)=O)CC3)c12	none
COc1ccc2cc(C(N)=O)c(=Nc3ccc(C)cc3)oc2c1	FBA Mtb inh 35 | GDH-TPI counter-2 active
Oc1cccc(Nc2c3ccccc3nc3ccccc23)c1	FBA Mtb inh 65 | Mtb FBA inh conf inactive | GDH-TPI counter-2 18
Cc1cc(C)c(S(C)(=O)=O)c(Oc2cccc(Cl)c2)n1	none
O=C(c1cc(-c2ccc(F)cc2)on1)N1CCOCC1	none
O=C(/C=C/c1ccccc1[N+](=O)[O-])NCCCn1ccnc1	none
O=c1nc2ccc(Cl)cn2c2ccc(S(=O)(=O)N3CCCCC3)cc12	FBA Mtb inh 60 | Mtb FBA inh conf inactive | GDH-TPI counter-2 inactive
CCOC(=O)CCn1c2nc(C)cc(C)c2c(=O)n1-c1ccccc1	FBA Mtb inh 28 | Mtb FBA inh conf 49 | GDH-TPI counter-2 41
CCn1c(=O)c2cc(C(=O)NCCC(C)C)sc2c2ccccc21	none
NC(=S)N/N=C/c1ccc2cccc(OCc3ccccc3)c2n1	FBA Mtb inh 40 | Mtb FBA inh conf 47 | GDH-TPI counter-2 37
c1ccc2c(c1)oc1c(-c3cccc4nccn34)cccc12	FBA Mtb inh 90 | Mtb FBA inh conf 50 | GDH-TPI counter-2 44
CC1(C)Cc2c(c(-c3ccccc3)[nH]c(=O)c2C#N)CS1	FBA Mtb inh 29 | Mtb FBA inh conf 44 | GDH-TPI counter-2 50
N#C/C(=C\c1ccc(Cl)cc1Cl)c1n[nH]c(Cn2cncn2)n1	FBA Mtb inh 36.2 | Mtb FBA inh conf active | GDH-TPI counter-2 164.8
COCCNC(=S)N/N=C(\C)c1ccccc1OC	none
OC(CNCC1COc2ccccc2O1)COCc1cccs1 (stereo not given)	none
COc1ccccc1OCC(=O)NNC(=O)Nc1ccc(Cl)cc1	none
Cc1ccc(S(=O)(=O)Oc2ccc(C3C4=C(CCCC4=O)N(CCC(=O)O)C4=C3C(=O)CCC4)cc2Cl)cc1	FBA Mtb inh 110 | Mtb FBA inh conf inactive | GDH-TPI counter-2 inactive
CCOC(=O)C1=CC[C@H]2c3c(c4ccccc4n3C)C(=O)C1N2Cc1ccccc1	none
Fc1ccc(-c2csc(-c3ccncc3)n2)cc1	none
CC(C)OC(=O)c1c(N)n(Cc2ccco2)c2nc3ccccc3nc12	FBA Mtb inh 43.5 | Mtb FBA inh conf 130.8 | GDH-TPI counter-2 97.5
CCOCCCNC(=S)NCCCNc1nc2c(C)cc(C)cc2cc1C#N	FBA Mtb inh 38 | Mtb FBA inh conf active | GDH-TPI counter-2 147
CCOc1c2ccoc2nc2c(OC)c(OC)ccc12	FBA Mtb inh 67 | Mtb FBA inh conf active | GDH-TPI counter-2 175
Cc1ccc(-c2csc(N/N=C/c3ccco3)n2)cc1	none
CCc1nc2cccnc2n1-c1ccc(CC(=O)NCCOC)cc1	none
CC(C)c1cc(NCCCN2CCOCC2)n2c(nc3ccccc32)c1C#N	FBA Mtb inh 51 | Mtb FBA inh conf 169 | GDH-TPI counter-2 129
CCCCCCn1c(-c2cccs2)n[nH]c1=S	GDH-TPI counter-1 183, FBA Mtb inh 48 | Mtb FBA inh conf inactive | GDH-TPI counter-2 inactive
CC(Oc1ccccc1)c1ccnc2nc(/N=C/N(C)C)nn12 (stereo not given)	none
O=c1ccc2cc3c(-c4ccccc4)coc3cc2o1	none
CCOC(=O)c1cn(C2CC2)c2c(F)c(NCCCN(C)C)c(F)cc2c1=O	FBA Mtb inh 70 | Mtb FBA inh conf 134 | GDH-TPI counter-2 79
COc1ccc(-c2[nH]nc3oc(=O)cc(C)c23)cc1	FBA Mtb inh 43 | Mtb FBA inh conf inactive | GDH-TPI counter-2 inactive | GDH-TPI dose 3.4
COc1ccc(-c2cc(C(=O)NCCN3CCOCC3)c3cc(C(C)C)ccc3n2)cc1	FBA Mtb inh 42.4 | Mtb FBA inh conf 160.4 | GDH-TPI counter-2 152.6
CC(C)c1nc2oc3c(=O)[nH]cnc3c2c2c1COC(C)(C)C2	FBA Mtb inh 44 | Mtb FBA inh conf 196 | GDH-TPI counter-2 182
Cc1cc(C(=O)NCCN2CCCCC2C)n(-c2ccccc2)n1 (stereo not given)	none
O=C(COc1cc2oc(=O)c3c(c2cc1Cl)CCCC3)N1C[C@H]2C[C@@H](C1)c1cccc(=O)n1C2	FBA Mtb inh 35.1 | Mtb FBA inh conf 121.8 | GDH-TPI counter-2 87.4
COc1cc2[nH]c(=O)n(CCCC(=O)NC3CCCCC3)c(=O)c2cc1OC	none (no result: CCHF vOTU inh)
O=C(O)CCC(=O)NN1C(=O)c2ccccc2NC1c1ccco1 (stereo not given)	FBA Mtb inh 32 | Mtb FBA inh conf inactive | GDH-TPI counter-2 inactive
